Measured values reported in PubChem BioAssay (NCATS).
Inconclusive results are not listed. A call without a number means that no potency is given here. Calls of active or inactive are those of the source. Calls come from the whole dose curve; as a rule, active = well fitted inhibition curve with a large enough effect; inconclusive = small, poorly fitted or top-dose-only effect; inactive = flat fitted curve, though single readings scatter.

Experiments:
Experiment in all cases: qHTS profiling for inhibitors of Plasmodium falciparum proliferation (AID 504749); note: nearly all actives have a fitted effect of over 60% in size
Settings in all cases: P. falciparum in erythrocytes, SYBR Green DNA, 72 h; series mostly up to 28.7 µM
CP250 = tested on: CP250
In short: (§1)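 Readout was DNA-dye fluorescence from lysed cultures, ex 485/em 535 nm. Parasitized red cells had grown 72 h with compound; data scaled between 0.29 uM artemisinin and DMSO wells and corrected using vehicle-only plates.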

CP260 = tested on: CP260
In short: as §1

CP262 = tested on: CP262
In short: as §1

CP269 = tested on: CP269
In short: as §1

CP315 = tested on: CP315
In short: as §1

DIV14 = tested on: DIV14
In short: as §1

CP256 = tested on: CP256
In short: as §1

CP265 = tested on: CP265
In short: as §1

CP325 = tested on: CP325
In short: as §1

DFO2036 = tested on: DFO2036
In short: as §1

CP252 = tested on: CP252
In short: as §1

CP266 = tested on: CP266
In short: as §1

CP268 = tested on: CP268
In short: as §1

CP286 = tested on: CP286
In short: as §1

CP329 = tested on: CP329
In short: as §1

CP305 = tested on: CP305
In short: as §1

CP335 = tested on: CP335
In short: as §1

CP291 = tested on: CP291
In short: as §1

CP297 = tested on: CP297
In short: as §1

CP247 = tested on: CP247
In short: as §1
Potency is the fitted concentration of half-maximal effect.

SMILES	Potency (CP250)	Potency (CP260)	Potency (CP262)	Potency (CP269)	Potency (CP315)	Potency (DIV14)	Potency (CP256)	Potency (CP265)	Potency (CP325)	Potency (DFO2036)	Potency (CP252)	Potency (CP266)	Potency (CP268)	Potency (CP286)	Potency (CP329)	Potency (CP305)	Potency (CP335)	Potency (CP291)	Potency (CP297)	Potency (CP247)
CCN(CC)CCOc1ccccc1C(=O)CCc1ccccc1	inactive	inactive	inactive	inactive	inactive	6.75 µM (active)	–	–	–	–	–	–	–	–	–	–	–	–	–	–
CN1CCC[C@@H]1CCO[C@](C)(c1ccccc1)c1ccc(Cl)cc1	–	inactive	inactive	–	inactive	–	inactive	inactive	inactive	inactive	–	–	–	–	–	–	–	–	–	–
CNCCCCOc1ccccc1Cc1ccccc1	–	–	inactive	–	–	3.79 µM (active)	–	8.91 µM (active)	–	–	–	–	–	–	–	–	–	–	–	–
NC(=O)C1(N2CCCCC2)CCN(CCCC(=O)c2ccc(F)cc2)CC1	inactive	–	inactive	inactive	inactive	–	inactive	–	inactive	inactive	inactive	inactive	inactive	inactive	inactive	–	–	–	–	–
CN(CCCN1c2ccccc2CCc2ccccc21)CC(=O)c1ccc(Cl)cc1	–	10 µM (active)	inactive	–	inactive	4.26 µM (active)	–	11.2 µM (active)	–	–	–	–	–	7.08 µM (active)	–	inactive	13.5 µM (active)	–	–	–
COc1ccc(C(Cl)=C(c2ccc(OC)cc2)c2ccc(OC)cc2)cc1	10 µM (active)	–	inactive	inactive	inactive	–	–	10 µM (active)	inactive	17.8 µM (active)	–	inactive	–	–	inactive	–	–	inactive	inactive	–
CN1CCN(CCC(=O)N2c3ccccc3Sc3ccc(C(F)(F)F)cc32)CC1	inactive	inactive	–	inactive	inactive	8.49 µM (active)	inactive	inactive	inactive	inactive	–	–	inactive	–	inactive	inactive	–	inactive	inactive	–
CC(=O)O[C@]1(C(C)=O)CC[C@H]2[C@@H]3C=C(Cl)C4=CC(=O)CC[C@]4(C)[C@H]3CC[C@@]21C	–	–	–	–	–	–	–	–	15.1 µM (active)	–	–	10.7 µM (active)	16.9 µM (active)	10 µM (active)	–	13.5 µM (active)	–	15.1 µM (active)	9.53 µM (active)	–
CN1CCc2cccc3c2[C@H]1Cc1ccc(O)c(O)c1-3	8.91 µM (active)	11.2 µM (active)	–	16.9 µM (active)	–	7.57 µM (active)	–	–	–	–	–	8.49 µM (active)	–	6.31 µM (active)	–	–	3.79 µM (active)	–	–	–
CO[C@]12C[C@@H](COC(=O)c3cncc(Br)c3)CN(C)[C@@H]1Cc1cn(C)c3cccc2c13	inactive	–	–	inactive	inactive	–	inactive	inactive	inactive	–	inactive	inactive	–	–	inactive	–	–	–	–	–
CC1(COc2ccc(CC3SC(=O)NC3=O)cc2)CCCCC1 (stereo unspecified)	inactive	inactive	inactive	inactive	inactive	inactive	inactive	inactive	inactive	inactive	inactive	inactive	inactive	inactive	inactive	inactive	inactive	inactive	–	–
CC(C)Nc1cccnc1N1CCN(C(=O)c2cc3cc(NS(C)(=O)=O)ccc3[nH]2)CC1	inactive	inactive	–	inactive	inactive	0.379 µM (active)	inactive	inactive	inactive	inactive	inactive	inactive	inactive	inactive	inactive	inactive	inactive	inactive	inactive	–
C[N+]1(CC2COC(c3ccccc3)(C3CCCCC3)O2)CCCCC1 (stereo unspecified)	–	4.47 µM (active)	5.36 µM (active)	4.78 µM (active)	6.01 µM (active)	6.01 µM (active)	10 µM (active)	10 µM (active)	6.75 µM (active)	7.94 µM (active)	10 µM (active)	8.49 µM (active)	7.57 µM (active)	5.01 µM (active)	–	4.78 µM (active)	–	4.78 µM (active)	6.01 µM (active)	–
O=C(CN1CCN(Cc2ccc3c(c2)OCO3)CC1)N1c2ccccc2Sc2ccccc21	–	8.91 µM (active)	–	–	–	12 µM (active)	–	7.94 µM (active)	–	–	–	inactive	–	10 µM (active)	–	–	–	–	–	–
CCNC(=O)/C=C/c1cccc(Br)c1	–	–	inactive	inactive	inactive	–	–	–	inactive	inactive	–	inactive	inactive	inactive	inactive	inactive	inactive	inactive	inactive	–
NC(=S)N/N=C/c1cccnc1	inactive	inactive	inactive	inactive	inactive	inactive	inactive	inactive	inactive	inactive	inactive	inactive	inactive	inactive	inactive	inactive	inactive	inactive	inactive	–
N/C(=N\N=C\c1ccc(Cl)cc1)N/N=C/c1ccc(Cl)cc1	–	3.55 µM (active)	inactive	inactive	inactive	inactive	10 µM (active)	–	inactive	3.16 µM (active)	–	inactive	inactive	3.55 µM (active)	inactive	inactive	–	inactive	inactive	–
COC(=O)C(c1ccccc1Cl)N1CCc2sccc2C1 (stereo unspecified)	–	–	–	–	–	inactive	–	–	–	–	–	–	–	–	–	–	–	–	inactive	inactive
COc1cc([C@H]2Oc3cc([C@H]4Oc5cc(O)cc(O)c5C(=O)[C@@H]4O)ccc3O[C@@H]2CO)ccc1O	inactive	inactive	inactive	inactive	inactive	–	inactive	inactive	inactive	inactive	inactive	inactive	inactive	inactive	inactive	inactive	inactive	inactive	inactive	–
O=S(c1cc(Cl)cc(Cl)c1O)c1cc(Cl)cc(Cl)c1O	28.2 µM (active)	–	–	–	–	–	–	–	–	–	–	–	–	inactive	–	–	–	–	–	–
